Source: PubChem BioAssay (NCI)
Compounds without any hit were thinned out: in the full panel of roughly 83,000, 20% have a hit.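 Testing used 96-well plates and a 48-hour single-concentration exposure. Example: -40 means 40% of the starting cells died.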 A number with no mark means an inactive call. Activity calls are given as the source filed them. Rule for the calls: active = growth percent below 10; inactive = the rest.

Legend:
Experiment in all cases: NCI-60 one-dose screen, 48 h (100 = growth as untreated, 0 = no growth, -100 = all killed)
Conditions in all cases: 10 µM unless noted
HCT-15 colon = tested on: HCT-15 colon
HT29 colon = tested on: HT29 colon
SNB-75 CNS = tested on: SNB-75 CNS
SNB-19 CNS = tested on: SNB-19 CNS
U251 CNS = tested on: U251 CNS
PC-3 prostate = tested on: PC-3 prostate
SK-MEL-5 melanoma = tested on: SK-MEL-5 melanoma
UACC-62 melanoma = tested on: UACC-62 melanoma
LOX IMVI melanoma = tested on: LOX IMVI melanoma
SK-MEL-28 melanoma = tested on: SK-MEL-28 melanoma
SK-MEL-2 melanoma = tested on: SK-MEL-2 melanoma
EKVX NSCLC = tested on: EKVX NSCLC
SN12C renal = tested on: SN12C renal
UO-31 renal = tested on: UO-31 renal
TK-10 renal = tested on: TK-10 renal
ACHN renal = tested on: ACHN renal
CAKI-1 renal = tested on: CAKI-1 renal
A498 renal = tested on: A498 renal
CCRF-CEM leukemia = tested on: CCRF-CEM leukemia
MOLT-4 leukemia = tested on: MOLT-4 leukemia

| SMILES | growth (HCT-15 colon) | growth (HT29 colon) | growth (SNB-75 CNS) | growth (SNB-19 CNS) | growth (U251 CNS) | growth (PC-3 prostate) | growth (SK-MEL-5 melanoma) | growth (UACC-62 melanoma) | growth (LOX IMVI melanoma) | growth (SK-MEL-28 melanoma) | growth (SK-MEL-2 melanoma) | growth (EKVX NSCLC) | growth (SN12C renal) | growth (UO-31 renal) | growth (TK-10 renal) | growth (ACHN renal) | growth (CAKI-1 renal) | growth (A498 renal) | growth (CCRF-CEM leukemia) | growth (MOLT-4 leukemia) |
| --- | --- | --- | --- | --- | --- | --- | --- | --- | --- | --- | --- | --- | --- | --- | --- | --- | --- | --- | --- | --- |
| CCCCCCCCCCCCCCCCCC1=NC(C)(C)CN1C(C)(C)CO | 1.33% (active) | -100% (active) | -1.88% (active) | 37.2% | -100% (active) | -1.05% (active) | -53% (active) | -86.9% (active) | -100% (active) | -100% (active) | -69% (active) | 27% | 11.6% | -52.9% (active) | -35.1% (active) | -75.6% (active) | -65.2% (active) | 78.9% | -52.9% (active) | -55.2% (active) |
| O=C(NNC(=S)Nc1ccccc1)c1ccc(Nc2ncnc3c2cnn3-c2cccc(Br)c2)cc1 | 110% | 105% | 80% | 101% | 114% | 93.5% | 100% | 94.6% | 97.3% | 110% | 105% | 105% | 96.1% | 82.3% | 106% | 106% | 93.4% | 102% | 108% | 104% |
| O=C1Nc2ccccc2/C1=C/c1c[nH]c2ccccc12 | 63.9% | 100% | 62.1% | 83.8% | 76.2% | 72.3% | 94.2% | 81.8% | 75.2% | 101% | 99.8% | 15.7% | 64.5% | 29.3% | 110% | 66.7% | 42.8% | 91.6% | 58.9% | 65.6% |
| Nc1nc2ccc([C@@H]3Nc4ccc5[nH]ncc5c4[C@H]4[C@H]5CCC(C5)[C@H]43)cc2s1 | 29.7% | 5.7% (active) | -24.8% (active) | 30.8% | 23.8% | 6.63% (active) | 24.4% | -88.6% (active) | 40.7% | 23.8% | -1.54% (active) | 16.2% | 11.4% | 30.4% | 46.3% | 29.7% | 29.8% | -2.86% (active) | 21.2% | 7.02% (active) |
| COc1ccc(Br)c2ccccc12 | 110% | 110% | 93.7% | 116% | 114% | 102% | 107% | 107% | 101% | 122% | 113% | 94% | 112% | 70.3% | 118% | 102% | 95.3% | 135% | 103% | 91.6% |
| Cc1ccc(-c2cnc3sc4ccc(Cl)cc4n23)cc1 | 100% | 99.8% | 93.9% | 96.4% | 105% | 82.6% | 95.6% | 87.9% | 94.2% | 109% | 103% | 67.1% | 93% | 64.9% | 158% | 92.2% | 84.2% | 88.2% | 106% | 96.7% |
| COc1cc(C2=NOC(c3cc(OC)c(OC)c(OC)c3)C2)ccc1OCCCCOc1cc2c(cc1OC)C(=O)N1CCC[C@H]1C=N2 (stereo not given in full) | 4.27% (active) | -12.3% (active) | -87.7% (active) | -9.51% (active) | -9.51% (active) | -2.09% (active) | -85.3% (active) | -76.6% (active) | -68.6% (active) | -66.1% (active) | 1.46% (active) | -39.6% (active) | 6.18% (active) | 7.06% (active) | -22.4% (active) | 5.06% (active) | 5.08% (active) | -58.7% (active) | -37.5% (active) | 2.1% (active) |
| C=CCn1c(C)nc2cc(Nc3nc(Nc4ccc5nc(C)n(CC=C)c5c4)nc4ccccc34)ccc21 | 107% | 103% | 90.8% | 100% | 94.4% | 95.8% | 99.7% | 95.8% | 93.3% | 106% | 121% | 97.1% | 96.5% | 89.3% | 130% | 104% | 101% | 125% | 94.8% | 101% |
